{"source": "PubChem BioAssay (EPA / NIEHS)", "key": {"[1]": {"system": "Thyroperoxidase (TPO), gene 54314", "test": "CCTE_Simmons_AUR_rTPO: CCTE's Amplex UltraRed Assay for Thyroperoxidase (TPO) Inhibition, Simmons Lab (AID 2283662);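 also: potency for loss of signal meaning inhibition of peroxidase activity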", "procedure,_shortened": "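Rat thyroid microsomes (5 ug protein) were incubated with test compound (8 concentrations, 5 nM–87.5 uM final, 0.5% DMSO), 25 uM Amplex UltraRed and 300 uM H2O2 in 200 mM phosphate buffer for 30 min at 37C in the dark; fluorescence read at 544/590 nm.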"}, "[2]": {"test": "CCTE_Simmons_CellTiterGLO_HEK293T: Viability Assessment in CCTE's Assays for Thyroperoxidase (TPO) Inhibition, Simmons Lab (AID 2283665);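 also: cells exposed to compound for 24 h before readout; actives reduce ATP signal below DMSO vehicle meaning cytotoxicity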", "procedure,_shortened": "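Cytotoxicity counter-screen: human HEK293T cells in low-serum (1% FBS) medium receive test chemical, 5 nM to 87.5 uM final, for 24 h; ATP is quantified by luciferase luminescence.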"}, "[3]": {"biological_target": "Luciferin 4-monooxygenase (Photinus pyralis) (UniProt P08659)", "sequence (P08659 whole entry, looked up)": "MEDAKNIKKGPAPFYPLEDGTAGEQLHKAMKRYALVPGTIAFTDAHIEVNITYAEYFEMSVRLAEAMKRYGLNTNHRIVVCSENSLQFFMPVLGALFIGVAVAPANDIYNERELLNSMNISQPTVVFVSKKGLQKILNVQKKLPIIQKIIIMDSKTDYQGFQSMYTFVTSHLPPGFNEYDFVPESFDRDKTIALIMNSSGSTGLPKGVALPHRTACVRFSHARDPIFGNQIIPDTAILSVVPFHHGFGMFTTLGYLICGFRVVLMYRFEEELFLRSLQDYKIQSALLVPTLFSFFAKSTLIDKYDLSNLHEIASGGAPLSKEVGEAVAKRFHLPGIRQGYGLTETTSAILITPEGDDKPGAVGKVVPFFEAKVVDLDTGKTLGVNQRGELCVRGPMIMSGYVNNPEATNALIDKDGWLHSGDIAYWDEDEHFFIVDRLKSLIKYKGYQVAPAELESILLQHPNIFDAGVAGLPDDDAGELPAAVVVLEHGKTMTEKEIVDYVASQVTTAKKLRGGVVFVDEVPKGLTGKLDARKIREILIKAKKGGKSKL", "test": "CCTE_Simmons_QuantiLum_inhib_2: CCTE's Firefly Luciferase Inhibition Assay, Simmons Lab (AID 2283767)", "procedure,_shortened": "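Counter-screen for nonspecific enzyme inhibition: purified firefly luciferase incubated 30 min at 37C with chemicals up to 87.5 uM final, then luminescence measured after luciferin/dATP injection; activity fitted against DMSO baseline.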"}, "[4]": {"system": "Brachyury (BRA) Protein Expression, Deisenroth Lab, TBXT (gene 6862)", "test": "CCTE_Deisenroth_DEVTOX-GLR_legacy_Bra: (Legacy) CCTE's DevTox GLR-Endo Assay Evaluation of Brachyury (BRA) Protein Expression, Deisenroth Lab (AID 2284329; active = hit-call score of the fitted dose curve at least 0.9, where 1 is the maximum; inactive = score below 0.9)", "procedure,_shortened": "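RUES2-GLR human pluripotent cells differentiated 48 h with two 24-h-interval chemical exposures (1 nM - 200 uM, 10 points); fixed, nuclear-stained, imaged. Bra+ cell percentage (intensity 5x BMAD above pluripotent control median) fitted relative to 0.2% DMSO.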"}, "[5]": {"test": "CCTE_Deisenroth_DEVTOX-GLR_legacy_CellCount: (Legacy) Viability Assessment in CCTE's DevTox GLR-Endo Assay, Deisenroth Lab (AID 2284331; active = hit-call score of the fitted dose curve at least 0.9, where 1 is the maximum; inactive = score below 0.9)", "details": "actives raise or lower the signal", "procedure,_shortened": "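RUES2-GLR human pluripotent cells were seeded 24 h, then differentiated 48 h with two compound doses at 24 h intervals (10-point, 1 nM - 200 uM). Fixed nuclei were imaged and counted; bidirectional fitting versus 0.2% DMSO.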"}, "[6]": {"system": "SRY-box transcription factor 17 (SOX17) Protein Expression, Deisenroth Lab, SOX17 (gene 64321)", "test": "CCTE_Deisenroth_DEVTOX-GLR_legacy_Sox17: (Legacy) CCTE's DevTox GLR-Endo Assay Evaluation of SRY-box transcription factor 17 (SOX17) Protein Expression, Deisenroth Lab (AID 2284341; active = hit-call score of the fitted dose curve at least 0.9, where 1 is the maximum; inactive = score below 0.9)", "details": "actives raise or lower the signal", "procedure,_shortened": "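Percent SOX17-positive cells, scored by high-content imaging as mean intensity exceeding pluripotent-control median by 5x BMAD, divided by cell count. Human RUES2-GLR endoderm differentiation, 48 h, two exposures 24 h apart, 1 nM–200 uM; DMSO-referenced bidirectional fitting.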"}, "[7]": {"system": "SRY-box transcription factor 2 (SOX2) Protein Expression, Deisenroth Lab, SOX2 (gene 6657)", "test": "CCTE_Deisenroth_DEVTOX-GLR_legacy_Sox2: (Legacy) CCTE's DevTox GLR-Endo Assay Evaluation of SRY-box transcription factor 2 (SOX2) Protein Expression, Deisenroth Lab (AID 2284346; active = hit-call score of the fitted dose curve at least 0.9, where 1 is the maximum; inactive = score below 0.9)", "procedure,_shortened": "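RUES2-GLR human pluripotent cells seeded 24 h, then differentiated 48 h in defined media with two chemical doses 24 h apart (10-point, 1 nM–200 uM). Fixed, nuclear-stained, imaged; % Sox2+ cells (>5x BMAD over endoderm control median), DMSO-subtracted, fitted upward.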"}, "[8]": {"system": "SRY-box transcription factor 2 (SOX2) Protein Expression, Deisenroth Lab, SOX2 (gene 6657)", "test": "CCTE_Deisenroth_DEVTOX-GLR_Endo_SOX2: CCTE's DevTox GLR-Endo Assay Evaluation of SRY-box transcription factor 2 (SOX2) Protein Expression, Deisenroth Lab (AID 2284412)", "procedure,_shortened": "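RUES2-GLR human pluripotent cells were seeded 24 h, then differentiated 48 h with two chemical exposures 24 h apart. Cells were fixed, nuclei stained and imaged by high-content microscopy. Endpoint is %SOX2+ cells over cell count, minus 0.2% DMSO control; 10-point series 1 nM–200 uM.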"}, "[9]": {"system": "SRY-box transcription factor 17 (SOX17) Protein Expression, Deisenroth Lab, SOX17 (gene 64321)", "test": "CCTE_Deisenroth_DEVTOX-GLR_Endo_SOX17: CCTE's DevTox GLR-Endo Assay Evaluation of SRY-box transcription factor 17 (SOX17) Protein Expression, Deisenroth Lab (AID 2284413; active = hit-call score of the fitted dose curve at least 0.9, where 1 is the maximum; inactive = score below 0.9)", "procedure,_shortened": "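Endpoint: % change in SOX17+ fraction (SOX17+ cells / cell count) vs 0.2% DMSO solvent control. RUES2-GLR reporter cells, 48 h endoderm differentiation, two doses at 24 h intervals, high-content fluorescence imaging, 5 fields/well.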"}, "[10]": {"test": "CCTE_Deisenroth_DEVTOX-GLR_Endo_CellCount: Viability Assessment in CCTE's DevTox GLR-Endo Assay, Deisenroth Lab (AID 2284420; active = hit-call score of the fitted dose curve at least 0.9, where 1 is the maximum; inactive = score below 0.9)", "procedure,_shortened": "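RUES2-GLR pluripotent cells seeded 24 h, then differentiated 48 h in defined media with two chemical exposures 24 h apart. Nuclei counted by high-content imaging; 10-point 1 nM–200 uM series; percent change versus 0.2% DMSO.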"}, "[11]": {"system": "SRY-box transcription factor 17 (SOX17) Protein Expression, Deisenroth Lab, SOX17 (gene 64321)", "test": "CCTE_Deisenroth_DEVTOX-GLR_Pluri_SOX17: CCTE's DevTox GLR-Pluri Assay Evaluation of SRY-box transcription factor 17 (SOX17) Protein Expression, Deisenroth Lab (AID 2284427)", "procedure,_shortened": "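RUES2-GLR pluripotent cells were induced toward endoderm over 48 h and received two compound doses 24 h apart, in a 10-point series from 1 nM to 200 uM. The percentage of SOX17+ cells among total cells was measured by high-content imaging and reported minus the 0.2% DMSO control.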"}, "[12]": {"system": "Brachyury (BRA) Protein Expression, Deisenroth Lab, TBXT (gene 6862)", "test": "CCTE_Deisenroth_DEVTOX-GLR_Pluri_BRA: CCTE's DevTox GLR-Pluri Assay Evaluation of Brachyury (BRA) Protein Expression, Deisenroth Lab (AID 2284429)", "procedure,_shortened": "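Human pluripotent RUES2-GLR cells, seeded 24 h, were differentiated 48 h in defined media with two chemical doses at 24-h intervals (10-point, 1 nM - 200 uM). Readout: percent BRA+ cells by fluorescent reporter imaging, minus 0.2% DMSO control.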"}, "[13]": {"test": "CCTE_Deisenroth_DEVTOX-GLR_Pluri_CellCount: Viability Assessment in CCTE's DevTox GLR-Pluri Assay Evaluation of Total Cell Counts, Deisenroth Lab (AID 2284430; active = hit-call score of the fitted dose curve at least 0.9, where 1 is the maximum; inactive = score below 0.9)", "procedure,_shortened": "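RUES2-GLR human pluripotent cells, seeded 24 h, then differentiated 48 h with two chemical exposures 24 h apart; 10-point series 1 nM - 200 uM. Fixed, nuclear-stained, imaged (5 fields/well); nuclei count as % change vs 0.2% DMSO.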"}, "[14]": {"biological_target": "THRB (gene 7068) (UniProt P10828)", "sequence (P10828 whole entry, looked up, the tested form may be a part)": "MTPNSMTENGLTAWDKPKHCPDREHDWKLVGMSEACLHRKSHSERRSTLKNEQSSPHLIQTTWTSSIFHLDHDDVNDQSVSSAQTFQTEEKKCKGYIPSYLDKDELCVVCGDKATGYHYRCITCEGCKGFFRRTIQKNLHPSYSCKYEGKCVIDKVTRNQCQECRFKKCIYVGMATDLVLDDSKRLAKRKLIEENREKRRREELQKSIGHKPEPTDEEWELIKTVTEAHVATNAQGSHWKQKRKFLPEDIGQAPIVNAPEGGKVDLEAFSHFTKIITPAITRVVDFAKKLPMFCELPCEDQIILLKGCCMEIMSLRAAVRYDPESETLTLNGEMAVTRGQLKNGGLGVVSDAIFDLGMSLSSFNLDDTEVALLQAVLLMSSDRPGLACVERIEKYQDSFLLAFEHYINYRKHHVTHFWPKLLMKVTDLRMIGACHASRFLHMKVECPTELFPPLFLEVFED", "test": "TOX21_TRB_BLA_Agonist_Followup_ratio: Tox21 Thyroid Hormone Receptor beta Agonism Beta-lactamase (BLA) Follow-Up Assay, Ratio (AID 2283954)", "procedure,_shortened": "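Human TRβ LBD–GAL4 DBD fusion in GeneBLAzer UAS-bla HEK293T cells; 11 concentrations in triplicate, 18 h at 37°C/5% CO2, T3 as agonist control. CCF4-AM substrate 2 h at room temperature; 460:530 nm ratio fitted for gain of signal versus DMSO.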"}}, "note": "Results filed as inconclusive are left out. Activity calls are given as the source filed them. The calls were made as follows, unless noted: active = hit-call score of the fitted dose curve at least 0.9, where 1 is the maximum; inconclusive = response in the unintended direction; inactive = score below 0.9."}
{"smiles": "CCN(CC)CCNC(=O)c1c(C)[nH]c(/C=C2\\C(=O)Nc3ccc(F)cc32)c1C", "values": [{"measurement": "AC50", "setting": "[1]", "result": "8810 nM (active)"}, {"measurement": "AC50", "setting": "[2]", "result": "12800 nM (active)"}, {"measurement": "outcome", "setting": "[3]", "result": "inactive"}, {"measurement": "AC50", "setting": "[4]", "result": "6880 nM (active)"}, {"measurement": "AC50", "setting": "[5]", "result": "1630 nM (active)"}, {"measurement": "AC50", "setting": "[6]", "result": "623 nM (active)"}, {"measurement": "AC50", "setting": "[7]", "result": "621 nM (active)"}, {"measurement": "AC50", "setting": "[8]", "result": "2500 nM (active)"}, {"measurement": "AC50", "setting": "[9]", "result": "616 nM (active)"}, {"measurement": "AC50", "setting": "[10]", "result": "1620 nM (active)"}, {"measurement": "AC50", "setting": "[11]", "result": "1460 nM (active)"}, {"measurement": "AC50", "setting": "[12]", "result": "264 nM (active)"}, {"measurement": "AC50", "setting": "[13]", "result": "1230 nM (active)"}]}
{"smiles": "Cc1cc(-n2c(=O)[nH]c(=O)n(C)c2=O)ccc1Oc1ccc(S(=O)(=O)C(F)(F)F)cc1", "values": [{"measurement": "outcome", "setting": "[14]", "result": "inactive"}]}
{"smiles": "CC(C)(C)CC(C)(C)c1ccc(O)c(Cc2ccc(Cl)cc2Cl)c1", "values": [{"measurement": "outcome", "setting": "[14]", "result": "inactive"}]}
